Experimental findings from PubChem BioAssay AID1209 (Sanford-Burnham Center for Chemical Genomics, 2008) are described below.

Screen size: about 190,000 compounds; about 810 (0.43%) were called active. The list comes from a sample in which actives are over-represented; it also holds similar structures and randomly drawn compounds. Values without a mark were called inactive. Cut-off read from the data, not from the text of the source: active = inhibition above about 50%; inactive = the rest.

Chain of Mannose-6-phosphate isomerase (Homo sapiens) (P34949 whole entry, looked up): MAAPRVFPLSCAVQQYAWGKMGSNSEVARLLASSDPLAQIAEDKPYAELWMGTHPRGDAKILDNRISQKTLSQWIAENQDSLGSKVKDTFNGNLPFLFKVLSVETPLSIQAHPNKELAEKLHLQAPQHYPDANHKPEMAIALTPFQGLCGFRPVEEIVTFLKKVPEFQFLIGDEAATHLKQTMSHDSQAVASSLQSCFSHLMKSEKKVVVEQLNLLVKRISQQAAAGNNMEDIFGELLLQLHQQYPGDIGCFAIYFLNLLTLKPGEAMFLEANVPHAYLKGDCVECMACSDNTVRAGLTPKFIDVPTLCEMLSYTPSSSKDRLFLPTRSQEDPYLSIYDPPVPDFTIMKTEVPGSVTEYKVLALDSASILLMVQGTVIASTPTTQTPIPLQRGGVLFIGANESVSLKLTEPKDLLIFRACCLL

The assay has as its target Mannose-6-phosphate isomerase (Homo sapiens) (UniProt P34949). Briefly: inhibitors of human PMI, primary screen, biochemical, fluorescence intensity, coupled assay (AID 1209).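 Note: plate controls were DMSO vehicle for no effect and wells lacking substrate for full effect.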 Conditions: purified PMI enzyme, at 20 µM, active compounds read high.
Usually inhibition stands for the relative decrease from the control value, in per cent. As for `COc1cccc(OCc2nc(-c3cccc([N+](=O)[O-])c3)no2)c1`, the inhibition was 4.9%.

On to `C[C@](N)(Cc1ccc(O)c(O)c1)C(=O)O`, for which the inhibition is 57.7% (active).

`O=C(CCc1ccccc1)Nc1cc(NC(=O)CCc2ccccc2)cc(C(=O)O)c1`: the inhibition is 63.6% (active).

As to `COc1cc(OC)c(C2CC(=O)N3CN(c4ccccc4C)CSC3=C2C#N)cc1OC` (configuration not stated), the inhibition is 30.5%.

Take `c1cc2ccc3ccc(CN4CCOCC4)c4ccc(c1)c2c34`: the inhibition was -2.6%.

On to `COC(=O)CCSc1cc(NCCOC(C)=O)c([N+](=O)[O-])c2nonc12`, for which the inhibition is 4.9%.

For `CCOC(=O)c1c2ccc(OCC(=O)N/N=C/c3ccc(Cl)cc3)cc2n2ccccc12`, the inhibition is 33.2%.

For `CCOC(=O)c1c(C)oc2c1c(C=NCC1CCCO1)c(O)c1ccccc12` (configuration not stated), the inhibition was 63.6% (active).

For the compound `Cc1c(-c2ccccc2)[n+](=O)c(-c2ccc(Cl)cc2)c(C)n1[O-]`, the inhibition was 4.1%.

For the compound `CCOC(=O)N1CCN(C(=O)CSc2ccc(-c3ccc(OC)cc3)nn2)CC1`, the inhibition is -0.8%.

Consider `Cc1cc(C)c2nc3s/c(=C/c4ccccc4)c(=O)n3c2c1`, for which the inhibition was 57.6% (active).

As for `Cc1cc(C)nc(N2CCCC(C(=O)Nc3nnc(C)s3)C2)n1` (configuration not stated), the inhibition was -13.6%.

On to `O=C(CSc1nc2ccccc2o1)NCC(=O)c1ccccc1`, for which the inhibition is 10.6%.

Turning to `COc1cccc(C(=O)/C=C/c2ccc(N3CCCCC3)c([N+](=O)[O-])c2)c1`, the inhibition is 14.3%.

Consider `O=C(O)CCn1cc(/C=C2\SC(=S)NC2=O)c(-c2ccccc2)n1`, for which the inhibition is -4.7%.

For the compound `COc1ccc(Cn2c(-c3ccc(Br)cc3)c[n+]3ccccc23)cc1`, the inhibition is -1.6%.

Regarding `COc1ccc(-c2csc(Nc3ccc(C)cn3)n2)cc1`, the inhibition was -1.5%.

As to `COC(=O)c1ccc(-n2c(C)cc(C(=O)COC(=O)CC3Sc4ccccc4NC3=O)c2C)cc1` (configuration not stated), the inhibition is 3.1%.

As to `CCOC(=O)c1c(C)oc2c1c(CN1CCN(C(=O)OCC)CC1)c(O)c1ccccc12`, the inhibition was 25.1%.

As for `O=C(Nc1ccc(S(=O)(=O)Nc2ncccn2)cc1)c1ccccc1NS(=O)(=O)c1ccc(F)cc1`, the inhibition was 2.8%.

On to `O=C(NNC(=O)C1CCCN(S(=O)(=O)c2cccc(F)c2)C1)C1CC1` (configuration not stated), for which the inhibition is 6.8%.

With `Cc1ccc(C(=O)OCC(=O)Nc2sc3c(c2C#N)CCCC3)cc1NC(=O)c1ccco1`, the inhibition is 1.3%.

On to `COc1ccc(N2CCC(CNC(=O)Nc3ccccc3)C2)cc1` (configuration not stated), for which the inhibition was 74.5% (active).

For `Cc1ccc(NC(=O)NC(=O)CN2C(=O)NC3(CCCCCCC3)C2=O)c(C)c1`, the inhibition was 9.5%.

Consider `Cc1ccc(OCC(O)Cn2c(=N)n(CCN3CCOCC3)c3ccccc32)cc1` (configuration not stated), for which the inhibition was -3.6%.

In the case of `CCS(=O)(=O)c1ccc2oc(Nc3ccc(OC)cc3)nc2c1`, the inhibition is -4.5%.

As to `C=CCOc1c(Cl)cc(CNc2ccc3[nH]c(=O)[nH]c3c2)cc1OC`, the inhibition is 26.3%.

In the case of `O=C(Nc1nc(-c2ccccc2)cs1)C1COc2ccccc2O1` (configuration not stated), the inhibition is 9.1%.

With `COc1ccc(C(=S)N2CCN(c3cccc(Cl)c3)CC2)c(OC)c1`, the inhibition is 20.6%.

With `COc1cc(O)c(NC(C)=O)c2nonc12`, the inhibition is 64.6% (active).

Consider `O=C(Nc1ccc(N=Nc2ccccc2)cc1)c1ccccc1Cl`, for which the inhibition is 2.6%.

On to `CCOc1ccc(NC(=NCc2ccc3c(c2)OCO3)SC2CC(=O)N(c3ccccc3)C2=O)cc1` (configuration not stated), for which the inhibition was -4.2%.

Consider `Cc1cc(NC(=O)c2cc(-c3ccccc3)on2)n(-c2ccccc2)n1`, for which the inhibition was 0.3%.

As to `CN=c1scc(-c2ccccc2F)n1/N=C/c1ccc[nH]1`, the inhibition was -16.2%.

For `Cc1nnc(NC(=O)c2ccc3ccccc3n2)s1`, the inhibition was -23.8%.

On to `O=C(Nc1ccccc1OC(F)F)c1ccccc1`, for which the inhibition was 10.6%.

Regarding `Cc1cc(/C=N\NC(=O)COc2cccc3cccnc23)c(C)n1-c1ccccc1`, the inhibition is 1.7%.

Regarding `COc1cc(CNc2ccc(N3CCCC3)cc2)ccc1OCc1ccccc1`, the inhibition is 86.4% (active).

In the case of `Cc1ccc(NC(=S)N(CCCN2CCOCC2)Cc2ccco2)cc1`, the inhibition was -2%.

Consider `COc1ccccc1-n1c(SCC(=O)NC2CCS(=O)(=O)C2)nc2cc([N+](=O)[O-])ccc21` (configuration not stated), for which the inhibition was 5.5%.

With `O=C(NCc1ccco1)c1cnn2c1NC(c1ccccc1)CC2C(F)(F)F` (configuration not stated), the inhibition was -6.3%.

In the case of `O=C(NCCN1CCOCC1)NC1(C(F)(F)F)Oc2ccc(Cl)cc2O1` (configuration not stated), the inhibition is 60.2% (active).

Turning to `CSC1=N/C(=C\c2cccc(F)c2)C(=O)S1`, the inhibition is -4.9%.

`COc1ccc(N2C(=S)NC(C)(C)CC2(C)c2ccc(OC(C)=O)cc2OC(C)=O)cc1` (configuration not stated): the inhibition is -2.5%.

With `N#CC1=C2SCN(Cc3ccccc3)CN2C(=O)CC1c1ccccc1F` (configuration not stated), the inhibition was 25.6%.

In the case of `S=C(c1ccc(-c2ccc(Cl)cc2)o1)N1CCCCC1`, the inhibition is 9.1%.

Turning to `COc1cc([N+](=O)[O-])ccc1NC(=O)/C=C/C(=O)O`, the inhibition was -26.7%.

As for `CCN1CCc2c(C#N)c(NCc3ccccc3)nc(N(CC)CC)c2C1`, the inhibition is 3%.

Regarding `N#C/C(=C\c1ccccc1)C(=O)NC(=O)Oc1ccccc1`, the inhibition was 11.3%.

In the case of `COc1cccc(NC(=O)c2cc(-c3cccnc3)nc3c(Cl)cccc23)c1`, the inhibition is 1.6%.

For `CN1CCc2cc3c(c4c2[C@H]1[C@H](O)c1ccccc1-4)OCO3`, the inhibition was 15.6%.

As for `COCCNC(=S)NCCc1ccc(Cl)cc1Cl`, the inhibition is -1.5%.

`Clc1ccccc1-c1nnc2sc(-c3ccc4c(c3)OCO4)nn12`: the inhibition is 50.8% (active).

On to `CCOC(=O)c1sc(NC(=O)CSc2n[nH]c(-c3ccc(Cl)cc3Cl)n2)c(C#N)c1C`, for which the inhibition was 25.2%.

`CCCC[n+]1c(C)sc2cc(OC)ccc21`: the inhibition was 16.5%.

On to `COc1ccc(NS(=O)(=O)c2cccc3nonc23)c(OC)c1`, for which the inhibition was -1.3%.

Turning to `N#Cc1ccccc1-n1c(N)c(C(=O)N2CCCC2)sc1=S`, the inhibition was 71% (active).

For the compound `O=c1[nH]cnc2c1sc(=S)n2-c1ccccc1`, the inhibition is 50.7% (active).

As for `CCN(CC)c1ccc2c(C)c(Cl)c(=O)oc2c1`, the inhibition was -1.5%.

On to `CC(C)(C)CC(C)(C)NC(=S)Nc1ccc2nc(-c3ccccn3)c(-c3ccccn3)nc2c1`, for which the inhibition is -21.7%.

As for `CCOCCCNC(=O)CCC(=O)NNc1nc2ccccc2c2nc(C)nn12`, the inhibition is 57.5% (active).

Regarding `COc1ccc(OC)c(C2CC(=O)N3CN(c4ccccc4F)CSC3=C2C#N)c1` (configuration not stated), the inhibition is 57.3% (active).

In the case of `COc1ccc(N2CCC(CNC(=O)Nc3cccc(OC)c3)C2)cc1` (configuration not stated), the inhibition was 70% (active).

Turning to `O=C(CCc1nnc(COc2ccccc2)o1)NCc1ccc(Cl)s1`, the inhibition was 5.4%.

`CCOc1ccc(C2=Nn3c(nnc3-c3ccco3)SC2)cc1`: the inhibition is 8.1%.

As for `O=C(CN1CCN(c2ccc(F)cc2)CC1)Nc1ccc(-n2cnnn2)cc1`, the inhibition was 3.3%.

With `Cc1ccc(Nc2c(F)c(F)c(F)c(F)c2C(=O)O)cc1`, the inhibition was -24%.

`CCOc1ccc(CCNC(=O)CSc2nn(-c3ccc(C)c(Cl)c3)c(=S)s2)cc1OCC`: the inhibition is 8.9%.

As to `Cc1c([N+](=O)[O-])ccc(S(=O)(=O)N2CCC(C(N)=O)CC2)c1C`, the inhibition was 10.6%.

`CCOC(=O)CN1CCc2c(C)nc3c(-c4ccc(OC)c(OC)c4)cnn3c21`: the inhibition is 20.1%.

As to `CC(c1nc2ccccc2o1)N1C(=O)c2ccccc2C1=O` (configuration not stated), the inhibition is 66.9% (active).

On to `Cc1ccc(Cn2c(C(=O)O)cc3sccc32)cc1`, for which the inhibition was -7.2%.

As for `CC(=O)C1=C(c2ccccc2)NC(=O)NC1c1ccc(O)c(O)c1` (configuration not stated), the inhibition was 61.3% (active).

With `Cc1cccnc1Nc1nc(-c2ccc(O)c(O)c2)cs1`, the inhibition is 52.3% (active).

Regarding `O=[N+]([O-])c1cc2oc3c(c2c(C=NCc2ccncc2)c1O)CCCC3`, the inhibition was 27.8%.

Turning to `O=C(CSc1nc2c(sc3ccccc32)c(=O)n1CCCN1CCCC1)NCC1CCCO1` (configuration not stated), the inhibition is -1%.

As for `O=c1/c(=C\c2cccnc2)sc2nc3ccccc3n12`, the inhibition was 7%.

On to `COc1ccc(OC)c(N=C(N)N=C(N)N)c1`, for which the inhibition was 2.9%.

Take `Cc1ccc2[nH]c3c(c2c1)CCc1cn[nH]c1-3`: the inhibition was 69.4% (active).

In the case of `CCOC(=O)N1CCC(N2Cc3cccc(C(=O)Nc4cccc(F)c4)c3C2=O)CC1`, the inhibition was -24.4%.

With `CCc1c(C)sc(NC(=O)Cn2nc(C(F)(F)F)c3c2CCCC3)c1C#N`, the inhibition is 15.3%.

Take `CC(=O)Nc1c(O)nc(SCC(=O)Nc2sc3c(c2C#N)CCCCCC3)[nH]c1=O`: the inhibition is 1.2%.

On to `COc1ccc(-c2cc(=O)c3c(O)c(OC)c(O)cc3o2)cc1`, for which the inhibition is 0.6%.

Take `N#Cc1ccc(N=c2ssnc2Cl)cc1`: the inhibition is 81.2% (active).

Turning to `Cc1c(Cc2ccccc2)c(=O)oc2c(CN(C)C)c(O)c(Cl)cc12`, the inhibition was 1.2%.

As to `CCOC(=O)c1nn(-c2ccccc2)c(=O)c2c(N)scc12`, the inhibition is 36.2%.

Consider `O=c1cc(-c2ccccc2)[nH]c2ccccc12`, for which the inhibition is -3.1%.

`C=CCn1c(SCC(=O)c2cccs2)nnc1-c1cccc(OC)c1`: the inhibition is 11.5%.

For `CCn1c(NCc2ccccn2)nc2c1c(=O)n(C)c(=O)n2C`, the inhibition was -0.4%.

Take `O=C(CCCn1cnc([N+](=O)[O-])n1)Nc1ccc(Cl)cc1Cl`: the inhibition is 8.7%.

Consider `O=C(CSc1nnc(-c2ccccc2)c(-c2ccccc2)n1)NC1CCS(=O)(=O)C1` (configuration not stated), for which the inhibition was -3.8%.

`Cc1cc(Cl)ccc1N=C1N=C(N)c2ccccc21`: the inhibition was 9.1%.

For the compound `CCOC(=O)c1ccc(NC(=O)CSCC(=O)OCC(=O)c2ccccc2)cc1`, the inhibition was 19.6%.

On to `C[C@@H]1O[C@@H](Oc2c(-c3cc(O)c(O)c(O)c3)oc3cc(O)cc(O)c3c2=O)[C@H](O)[C@H](O)[C@H]1O`, for which the inhibition was 65.7% (active).

Turning to `Cc1ccc(N(C(C)C(=O)Nc2c(C)n(C)n(-c3ccccc3)c2=O)S(C)(=O)=O)cc1C` (configuration not stated), the inhibition was -4.4%.

On to `N#CCN1CCCC(C(N)=O)C1` (configuration not stated), for which the inhibition was -5.3%.

Consider `CC(=O)Nc1ccc(S(=O)(=O)NNC(=O)COc2ccc(C)cc2)cc1`, for which the inhibition was 0.9%.
